Compound activity as filed in PubChem.
This is a sample that favours compounds with a hit; in the whole collection about 3.1% have one here.
TROY signal inh: TROY signaling inhibition; Q293 LMP1-TROYcd NF-kB luciferase reporter, 4 h; inhibition, % at 10 µM; hit rate 0.98% among 360,000;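 active = compounds whose plate-normalised and pattern-corrected inhibition of the luciferase reporter signal at the single screening dose is 50% or more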
PAX8 reporter: inhibitors of PAX8 transcriptional activity in RMG-I cells; RMG-I TPO-luciferase reporter, SteadyGlo, 24 h; inhibition, % at 12.6 µM; hit rate 1.2% among 360,000; AID 652154;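 active = mean replicate inhibition at least 60% with every replicate also reaching 60%; inconclusive = only one of the two criteria is met; inactive = mean below 60% and not all replicates reaching 60%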;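 note: luciferase light reporting Pax8 driven TPO promoter activity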
TWEAK-Fn14 inh: inhibitors of TWEAK-Fn14 interaction signaling | TWEAK-stimulated Fn14 reporter cells, luciferase luminescence, 8 h | inhibition, % at 10 µM | hit rate 2% among 360,000; in the data active = inhibition above about 50%
EWS-Fli block: EWS/Fli transcriptional activity inhibition. A673 NR0B1-luciferase reporter, viability-normalised. inhibition, % at 12.6 µM. hit rate 0.67% among 350,000. AID 651661;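 active = mean inhibition of at least 50% after viability correction, with every replicate also passing that limit; inconclusive = mean reaches 50% but only one of two replicates passes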;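 note: firefly luciferase signal divided by Alamar Blue viability fluorescence both relative to DMSO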
LMP1 NFkB inh: inhibitors of Epstein-Barr LMP1-induced NF-kappaB reporter. hit rate 0.69% among 350,000. inhibition, % at 12.5 µM. LMP1-induced NF-kappaB luciferase reporter cells, luminescence; in the data active = inhibition above about 41%; inconclusive = no clear call, values can overlap the other calls
LGR2 inh: inhibitors of bursicon-induced Drosophila LGR2 receptor cAMP signaling | inhibition, % at 9.99 µM | HEK293 LGR2, CRE-luciferase, bursicon-stimulated, 4 h | AID 720647 | hit rate 0.35% among 380,000;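 active = drop in luminescence signal, shown as inhibition above about 50% in the replicate tests, limit read from the data, passing the limit was not always enough; inconclusive = probably only some replicates passing the limit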;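 note: agonist challenge used bursicon conditioned medium at about half maximal strength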
Of the large screens only hits and unclear results are named; the others gave an inactive call.

COc1ccc2c3c(n(C)c2c1)[C@@H](CO)N(C(=O)Cc1ccccc1)CC31CN(C(C)=O)C1	none (no result: TROY signal inh, PAX8 reporter, TWEAK-Fn14 inh, LMP1 NFkB inh)
O=C(Nc1nc(-c2cccs2)cs1)c1ccc([N+](=O)[O-])o1	PAX8 reporter 67
C[C@H](CO)N1C[C@H](C)[C@H](CN(C)S(=O)(=O)c2ccc(C#N)cc2)OCc2ccccc2-c2ccccc2C1=O	none (no result: TROY signal inh, PAX8 reporter, TWEAK-Fn14 inh, LMP1 NFkB inh)
Cn1c(=O)c2ncn(CC(=O)Nc3cccc(-c4nc5ccccc5s4)c3)c2n(C)c1=O	TWEAK-Fn14 inh 67 (no result: PAX8 reporter, EWS-Fli block, LGR2 inh)
CCc1nnc(NC(=O)CC(=O)Nc2ccccc2C(=O)O)s1	none (no result: PAX8 reporter)
COc1cc([N+](=O)[O-])cc(/C=N/NC(=O)C(C)Nc2cccc3ccccc23)c1O (stereo not drawn)	TROY signal inh 57, TWEAK-Fn14 inh 87
COc1ccc(Cl)cc1NC(=O)c1cc(-c2ccccc2O)n[nH]1	none (no result: PAX8 reporter, EWS-Fli block)
Cc1noc(C)c1NC(=O)Nc1cccc2c1O[C@H](CN(C)Cc1ccncc1)[C@H](C)CN([C@H](C)CO)C2=O	none (no result: TROY signal inh, TWEAK-Fn14 inh, EWS-Fli block, LMP1 NFkB inh)
C[C@@H]1CCCCO[C@@H](CN(C)S(=O)(=O)c2ccc(F)cc2)[C@H](C)CN([C@@H](C)CO)C(=O)c2cc(NS(=O)(=O)c3cccs3)ccc2O1	none (no result: TROY signal inh, TWEAK-Fn14 inh, LMP1 NFkB inh)
O=C(N/N=C/c1cc([N+](=O)[O-])ccc1O)c1cccc2ccccc12	PAX8 reporter 69
CCOC(=O)C(C)(C)N(Cc1ccc(C)cc1)S(=O)(=O)c1ccc(Cl)c([N+](=O)[O-])c1	TWEAK-Fn14 inh 60, EWS-Fli block 73 (no result: LGR2 inh)
COc1ccc(NC(=O)Nc2ccc3c(c2)C(=O)N([C@H](C)CO)C[C@H](C)[C@H](CN(C)C(=O)Nc2cccc4ccccc24)O3)cc1	none (no result: TROY signal inh, TWEAK-Fn14 inh, LMP1 NFkB inh)
Cc1ccc(S(=O)(=O)c2c(C)cc(C)nc2Oc2cccc(C)c2C)cc1	TWEAK-Fn14 inh 72 (no result: PAX8 reporter, EWS-Fli block, LGR2 inh)
CCc1ccc2[nH]c3nc(N/N=C/c4ccc(O)cc4O)nnc3c2c1	PAX8 reporter 105.1
C[C@H](CO)N1C[C@H](C)[C@H](CN(C)Cc2ccccc2)Oc2ccc(NC(=O)CCN3CCOCC3)cc2C1=O	none (no result: TROY signal inh, TWEAK-Fn14 inh, LMP1 NFkB inh)
O=C(O)CCC(=O)Nc1cccc(-c2csc(-c3ccccc3)n2)c1	TWEAK-Fn14 inh 57
C[C@H](CO)N1C[C@H](C)[C@@H](CN(C)S(=O)(=O)c2cccs2)OCc2ccccc2-c2c(n(C)c3ccccc23)C1=O	none (no result: TROY signal inh, TWEAK-Fn14 inh, LMP1 NFkB inh)
Cc1ccc(S(=O)(=O)N(C)C[C@@H]2OCCCC[C@H](C)Oc3ccc(NS(=O)(=O)c4ccc(Cl)cc4)cc3C(=O)N([C@H](C)CO)C[C@H]2C)cc1	PAX8 reporter 81.4 (no result: TROY signal inh, TWEAK-Fn14 inh, LMP1 NFkB inh)
CCOC(=O)c1sc(=NC(=O)c2ccc(Cl)s2)n(C)c1C	TROY signal inh 54
CO[C@@H]1CN(C)C(=O)c2ccc(NC(=O)c3cccc(F)c3)cc2OC[C@H](C)N(CC2CC2)C[C@H]1C	none (no result: TROY signal inh, TWEAK-Fn14 inh, LMP1 NFkB inh)
CCCc1ccc(C2C3=C(CC(C)(C)CC3=O)NC3=C2C(=O)c2ccccc23)cc1 (stereo not drawn)	TWEAK-Fn14 inh 55 (no result: PAX8 reporter)
Cc1ccc(S(=O)(=O)N(C)C[C@H]2OCCCC[C@H](C)Oc3ccc(NS(=O)(=O)c4ccc(Cl)cc4)cc3C(=O)N([C@H](C)CO)C[C@@H]2C)cc1	PAX8 reporter 81.5 (no result: TROY signal inh, TWEAK-Fn14 inh, LMP1 NFkB inh)
C[C@H]1CN([C@@H](C)CO)C(=O)c2cccc(N(C)C)c2O[C@H]1CN(C)C(=O)NC1CCCCC1	none (no result: TROY signal inh, TWEAK-Fn14 inh, EWS-Fli block, LMP1 NFkB inh)
CCCC(=O)Nc1ccc2c(c1)C(=O)N(C)C[C@@H](OC)[C@@H](C)CN(S(=O)(=O)c1cn(C)cn1)[C@H](C)CO2	none (no result: TROY signal inh, TWEAK-Fn14 inh, LMP1 NFkB inh)
CN(C)c1ccc2c(=O)c3ccccc3oc2n1	TWEAK-Fn14 inh 55.2 (no result: LMP1 NFkB inh)
O=C(C[C@@H]1C=C[C@H](NS(=O)(=O)c2ccc(F)cc2)[C@@H](CO)O1)NCc1ccncn1	none (no result: TROY signal inh, TWEAK-Fn14 inh, LMP1 NFkB inh)
COC(=O)c1ccc2c(=O)n(CCCCCC(=O)O)c(=O)[nH]c2c1	none
NCC[C@@H]1CC[C@@H](NS(=O)(=O)c2ccc(Cl)cc2)[C@@H](CO)O1	none (no result: TROY signal inh, TWEAK-Fn14 inh, LMP1 NFkB inh)
CCn1c2ccccc2c2cc(CNCc3ccc(OC)cc3OC)ccc21	LGR2 inh 102
N/C(=N\OC(=O)c1ccc(=O)n(Cc2ccccc2)c1)c1ccccn1	none
CN(C)c1ccc(Nc2nc(N)c3ccccc3n2)cc1	TROY signal inh 67, PAX8 reporter 78, TWEAK-Fn14 inh 95, EWS-Fli block 77, LMP1 NFkB inh 70, LGR2 inh 89
CCC/C=C/c1ccc(CN2C(C)C(=O)N(Cc3cn(CCC4OCCCO4)nn3)CCS2(=O)=O)cc1 (stereo not drawn)	PAX8 reporter 81
COc1ccc(CCN2CCC(Nc3nc4ccccc4n3Cc3ccc(F)cc3)CC2)cc1	PAX8 reporter 74
Cc1ccc(S(=O)(=O)N(C)C[C@@H]2Oc3c(NC(=O)c4ccc(-c5nccs5)cc4)cccc3C(=O)N([C@@H](C)CO)C[C@@H]2C)cc1	PAX8 reporter 95 (no result: TROY signal inh, TWEAK-Fn14 inh, LMP1 NFkB inh)
CCC(=O)N1N=C(c2cccs2)CC1c1ccc(C)cc1 (stereo not drawn)	none
C=CCC[C@@H](Cc1ccc(F)cc1)C(=O)OC[C@H](Cc1c[nH]c2ccccc12)NC(=O)[C@@H](CC=C)CC(=O)N[C@@H](CO)Cc1ccccc1	none
CCc1ccccc1NC(=O)COc1ccc2c(=O)c(Oc3cc(C)ccc3C)coc2c1	TROY signal inh 55.7
OC(c1cc(-c2ccc(C(F)(F)F)cc2)nc(C(F)(F)F)c1)C1CCCCN1 (stereo not drawn)	PAX8 reporter 88
